Assay [1] deals with Lysosomal acid glucosylceramidase (Homo sapiens) (UniProt P04062). Description: Glucocerebrosidase-p2 (AID 348; in the data active = potency below about 10 µM; also: potency is read from the fitted curve at half-maximal effect). Particulars: purified GBA, blue fluorogenic substrate, 40 min. The method in brief:
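Normal human glucocerebrosidase (0.2 nM) with blue fluorogenic substrate (80 uM final) in citrate/phosphate pH 5.9 with 10mM sodium taurocholate, 0.01% tween-20; 40 min RT, NaOH/glycine stop; fluorescence Ex 365/Em 440; AC50 from a titration from 0.6 nM upwards.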

Assay [2] can be described thus: AP1 Signaling Pathway (AID 357).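 Also: ME-180 reporter cells stimulated with EGF at its EC50 level; % is scaled to controls: 0 for no effect and ±100 for the full control effect.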 Particulars: ME-180 AP-1-bla reporter, EGF-induced, beta-lactamase ratio, 5 h; at 7.69 µM (top of the series) unless noted. A digest of the protocol:
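Titration-series screen for positive or negative modulators of EC50 EGF-induced signaling in ME-180 cells carrying an AP-1-driven beta-lactamase reporter. After 5 hours at 37 degrees Celsius, CCF4 460nm/530nm emission ratio gave %Activity; AC50 values derived.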

The target in assay [3] is Cytochrome P450 1A2 (Homo sapiens) (UniProt P05177). Description: p450-cyp1a2 (AID 410; calls by dose curve; also: potency is read from the fitted curve at half-maximal effect). Particulars: recombinant CYP1A2, luciferin-ME demethylation, luminescence; series mostly up to 57 µM. A digest of the protocol: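 Luminescent demethylation readout: Luciferin-ME (100uM, equal to Km) turned over by 20nM CYP1A2 for 60 min at room temperature after NADPH regeneration addition, following 10 min compound preincubation. Normalization used 57 uM furafylline as full inhibition.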
Sequence of Cytochrome P450 1A2 (Homo sapiens) (P05177 whole entry, looked up): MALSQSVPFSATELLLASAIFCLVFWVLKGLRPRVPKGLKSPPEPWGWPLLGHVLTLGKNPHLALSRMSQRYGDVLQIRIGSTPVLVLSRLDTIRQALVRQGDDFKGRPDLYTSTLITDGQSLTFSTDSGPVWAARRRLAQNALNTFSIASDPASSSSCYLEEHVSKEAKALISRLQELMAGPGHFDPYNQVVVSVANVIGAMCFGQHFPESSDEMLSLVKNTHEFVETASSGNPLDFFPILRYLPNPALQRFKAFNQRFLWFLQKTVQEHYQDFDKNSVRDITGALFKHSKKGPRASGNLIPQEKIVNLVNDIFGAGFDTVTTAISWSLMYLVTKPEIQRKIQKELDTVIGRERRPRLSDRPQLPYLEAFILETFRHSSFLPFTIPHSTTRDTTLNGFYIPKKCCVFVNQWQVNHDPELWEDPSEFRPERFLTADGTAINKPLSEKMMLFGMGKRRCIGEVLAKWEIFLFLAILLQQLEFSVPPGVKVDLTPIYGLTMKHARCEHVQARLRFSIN

The target of assay [4] is Glucocorticoid receptor (Homo sapiens) (UniProt P04150). As to the kind of experiment: GR-EFC Redistribution (AID 451; calls by dose curve; also: potency is read from the fitted curve at half-maximal effect). Particulars: CHO-K1 GR-EFC translocation, beta-gal luminescence, 2 h. A digest of the protocol: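 CHO-K1 cells stably expressing nuclear-localized β-gal enzyme acceptor and GR fused C-terminally to the enzyme donor fragment; ligand-driven nuclear translocation restores β-gal by complementation. Compounds titrated up to 46 uM final, 2 h at 37 °C; luminescence read.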
Sequence of Glucocorticoid receptor (Homo sapiens) (P04150 whole entry, looked up, the tested form may be a part): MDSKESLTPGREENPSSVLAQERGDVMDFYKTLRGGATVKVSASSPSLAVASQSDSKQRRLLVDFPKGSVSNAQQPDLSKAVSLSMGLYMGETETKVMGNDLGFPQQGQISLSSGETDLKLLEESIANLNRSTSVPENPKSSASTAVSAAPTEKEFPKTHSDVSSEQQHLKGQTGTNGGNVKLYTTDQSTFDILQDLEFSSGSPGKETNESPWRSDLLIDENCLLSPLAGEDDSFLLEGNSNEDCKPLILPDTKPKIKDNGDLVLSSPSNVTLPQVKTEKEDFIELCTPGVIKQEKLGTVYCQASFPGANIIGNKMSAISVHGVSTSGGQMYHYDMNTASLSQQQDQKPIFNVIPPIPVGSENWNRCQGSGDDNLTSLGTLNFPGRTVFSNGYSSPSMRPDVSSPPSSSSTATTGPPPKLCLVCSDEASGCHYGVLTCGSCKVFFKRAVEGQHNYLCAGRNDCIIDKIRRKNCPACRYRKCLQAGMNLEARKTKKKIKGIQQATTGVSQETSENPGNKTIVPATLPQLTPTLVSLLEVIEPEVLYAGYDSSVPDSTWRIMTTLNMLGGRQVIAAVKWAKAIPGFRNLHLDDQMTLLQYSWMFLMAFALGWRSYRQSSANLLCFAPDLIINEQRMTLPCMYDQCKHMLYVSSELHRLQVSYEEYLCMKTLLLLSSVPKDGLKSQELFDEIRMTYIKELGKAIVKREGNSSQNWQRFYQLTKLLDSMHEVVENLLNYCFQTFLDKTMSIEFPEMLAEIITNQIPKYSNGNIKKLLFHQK

The target of assay [5] is Mitogen-activated protein kinase 10 (Mus musculus) (UniProt Q61831). As to the kind of experiment: JNK3 AlphaScreen Assay (AID 530).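 Also: kinase came from lysate of stimulated human HepG2 cells; signal reports phosphorylation of biotinylated GST-cJun 1-79 at Ser73 with 10 µM ATP; % is scaled to controls: 0 for no effect and ±100 for the full control effect.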 Particulars: JNK3 lysate, c-Jun phosphorylation; series mostly up to 57.1 µM. A digest of the protocol:
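Phosphorylation of biotinylated GST-cJun(1-79) at Ser73 is measured by AlphaScreen proximity luminescence. Enzyme is JNK3 in HepG2 lysates activated with interleukin-1beta and tumor necrosis factor alpha; ATP is 10 uM final.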
In general terms: Alpha assays give light when donor and acceptor beads are brought close together.

Assay [6] has as its target 3',5'-cyclic-AMP phosphodiesterase 4B (Homo sapiens) (UniProt Q07343). Description: qHTS Assay for Inhibitors of PDE-IV (AID 607; active = well fitted activation curve with a large enough effect in the main read-out, with a control signal flat, not every such curve was filed as active; also: % of control where 0% means no effect). Particulars: HEK293 ACTOne CNG channel cells, membrane potential fluorescence; series mostly up to 22.9 µM. The method in brief: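 Live HEK293 cells with a modified cyclic nucleotide-gated (CNG) channel report intracellular cAMP via membrane-potential dye fluorescence (ex 535/em 590 nm). Endogenous PDE-IV was targeted. Compounds were tested at up to 22.9 uM final; RO 20-1724 100 uM served as control.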
On the technique in general: Quantitative high-throughput screening tests each substance at several concentrations.

Assay [7] addresses Cytochrome P450 2C9 (Homo sapiens) (UniProt P11712). Description: qHTS Assay for Inhibitors and Substrates of Cytochrome P450 2C9 (AID 883; active = well fitted curve in the direction sought with a large enough effect; an effect the other way counts as inactive or inconclusive; also: % is scaled to controls: 0 for no effect and ±100 for the full control effect; nearly all actives have a fitted effect of over 60% in size). Particulars: recombinant CYP2C9, luciferin-H luminescence, 60 min; series mostly up to 57.1 µM. The method in brief: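 CYP2C9 deoxyluciferin hydroxylation, 37C, 60 min with NADPH regeneration; 10nM enzyme, 100uM Luciferin-H (KM). Glo detection reagent stopped reaction; luminescence normalized to sulphaphenazole (57uM) full inhibition.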

A short description of assay [8]: Primary qHTS for small molecule stabilizers of the endoplasmic reticulum resident proteome: Secreted ER Calcium Modulated Protein (SERCaMP) assay (AID 1508630; active = well fitted curve in the direction sought with a large enough effect; an effect the other way counts as inactive or inconclusive; also: % is scaled to controls: 0 for no effect and ±100 for the full control effect). Particulars: SH-SY5Y GLuc-SERCaMP (Gaussia luciferase released on ER calcium loss) secretion, thapsigargin, luminescence; series mostly up to 38.4 µM. The method in brief: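 The SH-SY5Y reporter protocol was run at 3 concentrations up to 38.3 uM (primary) or 11 concentrations (follow-up): 16 h compound, 100 nM thapsigargin for 4 h, then extracellular luciferase luminescence.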

Assay [9] in a line: NFAT Signaling Pathway (AID 444).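 Also: carbachol stimulus at about its EC50 of 1 µM final; % is scaled to controls: 0 for no effect and ±100 for the full control effect.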 Particulars: Jurkat NFAT-bla M1, carbachol, beta-lactamase ratio, 5 h; at 7.69 µM (top of the series) unless noted. A digest of the protocol: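 Jurkat cells carrying an NFAT-driven β-lactamase reporter and co-transfected muscarinic M1 receptor were treated with compound plus carbachol (1 uM final, an EC50 level) for 5 h at 37 °C. CCF4 loading followed for 1 h at RT; 460/530 nm ratio gave %activity.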

The nature of assay [10]: Stat Signaling Pathway (AID 446). Particulars: ME-180 SIE beta-lactamase reporter, IL-6 stimulated, 5 h; at 7.69 µM (top of the series) unless noted. The method in brief: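 Overnight-plated ME-180 cells bearing a STAT Inducible Element beta-lactamase reporter; 5 h co-exposure to compound and 40 pM IL-6; values normalized to 300 pM IL-6 and 125 nM JAK inhibitor controls.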

For assay [11], the target named is Glucocorticoid receptor (Homo sapiens) (UniProt P04150). As to the kind of experiment: GR-GFP Redistribution (AID 450;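 active = compounds whose dose series gives a full or clear partial fitted curve of increased nuclear translocation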; also: potency is read from the fitted curve at half-maximal effect). Particulars: U2OS GR-GFP nuclear translocation, laser cytometry, 2 h.
Assay [12] is described as follows: qHTS Assay for Identification of Small Molecule Agonists for Hypoxia Response Element Signaling Pathway (AID 914; active = well fitted activation curve with a large enough effect in the signal ratio, with a control signal flat, not every such curve was filed as active; the % refers to the signal ratio; also: % of control where 0% means no effect). Particulars: ME-180 (cervical carcinoma) HRE-bla reporter, beta-lactamase ratio, CoCl2, 17 h; activation: active compounds read high. A digest of the protocol: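 HRE-bla ME-180 cells with beta-lactamase reporter under hypoxia response element, compounds with EC50 CoCl2 for 17 hours at 37 C. CCF4 substrate, 460nm/530nm emission ratio gave %Activity; AC50 from titration series.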

For assay [13], the target named is Cytochrome P450 3A4 (Homo sapiens) (UniProt P08684). Description: qHTS Assay for Activators of Cytochrome P450 3A4 (AID 885; active = well fitted curve in the direction sought with a large enough effect; an effect the other way counts as inactive or inconclusive; also: nearly all actives have a fitted effect of over 65% in size). Particulars: recombinant CYP3A4, Luciferin-PPXE luminescence, 60 min; series mostly up to 57.1 µM. The method in brief: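 Using 20nM recombinant human CYP3A4 in potassium phosphate (200mM), substrate Luciferin-PPXE at 25uM, luminescent luciferin detection followed a 60-min RT NADPH reaction; data scaled to 57 uM ketoconazole.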
Sequence of Cytochrome P450 3A4 (Homo sapiens) (P08684 whole entry, looked up): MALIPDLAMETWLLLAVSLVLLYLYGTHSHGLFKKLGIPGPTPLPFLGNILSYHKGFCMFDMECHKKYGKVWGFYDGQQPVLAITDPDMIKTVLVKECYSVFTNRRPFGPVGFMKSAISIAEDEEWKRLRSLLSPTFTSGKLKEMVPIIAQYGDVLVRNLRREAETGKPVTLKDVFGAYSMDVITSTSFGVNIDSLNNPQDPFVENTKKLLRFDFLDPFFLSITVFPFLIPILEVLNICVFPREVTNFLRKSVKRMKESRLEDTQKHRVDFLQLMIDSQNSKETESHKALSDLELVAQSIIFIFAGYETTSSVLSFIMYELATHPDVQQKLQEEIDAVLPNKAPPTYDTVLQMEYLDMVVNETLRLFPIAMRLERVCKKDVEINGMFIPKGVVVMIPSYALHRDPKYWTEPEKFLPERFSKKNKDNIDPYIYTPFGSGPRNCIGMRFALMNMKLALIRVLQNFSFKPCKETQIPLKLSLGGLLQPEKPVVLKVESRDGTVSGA

The target in assay [14] is Cytochrome P450 2D6 (Homo sapiens) (UniProt P10635). As to the kind of experiment: qHTS Assay for Inhibitors and Substrates of Cytochrome P450 2D6 (AID 891; active = well fitted curve in the direction sought with a large enough effect; an effect the other way counts as inactive or inconclusive; also: potency is read from the fitted curve at half-maximal effect; nearly all actives have a fitted effect of over 60% in size). Particulars: recombinant CYP2D6, luciferin-ME EGE luminescence; series mostly up to 57.1 µM. The method in brief: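 Luminescent read-out of luciferin formed by 5 nM human CYP2D6 demethylating 30 uM Luciferin-ME EGE (Km level) over 60 min at room temperature after NADPH regeneration addition. Data normalized to full inhibition by 1.43 uM quinidine.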
Sequence of Cytochrome P450 2D6 (Homo sapiens) (P10635 whole entry, looked up): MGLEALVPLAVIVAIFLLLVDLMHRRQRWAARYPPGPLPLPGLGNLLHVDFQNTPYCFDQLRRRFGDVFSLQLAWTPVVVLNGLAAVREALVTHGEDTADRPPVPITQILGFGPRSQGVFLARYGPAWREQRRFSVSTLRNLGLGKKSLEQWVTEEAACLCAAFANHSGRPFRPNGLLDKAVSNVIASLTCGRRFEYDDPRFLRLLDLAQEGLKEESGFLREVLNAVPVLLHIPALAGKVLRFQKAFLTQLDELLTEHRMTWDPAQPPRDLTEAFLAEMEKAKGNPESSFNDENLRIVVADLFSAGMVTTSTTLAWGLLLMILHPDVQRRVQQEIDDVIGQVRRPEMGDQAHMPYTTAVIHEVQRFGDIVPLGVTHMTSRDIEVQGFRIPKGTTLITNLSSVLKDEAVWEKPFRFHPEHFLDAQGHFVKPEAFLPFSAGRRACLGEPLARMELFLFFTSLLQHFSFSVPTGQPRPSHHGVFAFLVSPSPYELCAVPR

Unmarked numbers belong to inactive results. Results filed as inconclusive are left out. Active and inactive are the calls of the source. Unless noted, calls follow the shape of the dose curve; as a rule, active = well fitted curve in either direction with a large enough effect (not every such curve was filed as active); inconclusive = small, poorly fitted or top-dose-only effect, or another doubt; inactive = flat fitted curve, though single readings scatter.

Sequence of Lysosomal acid glucosylceramidase (Homo sapiens) (P04062 whole entry, looked up): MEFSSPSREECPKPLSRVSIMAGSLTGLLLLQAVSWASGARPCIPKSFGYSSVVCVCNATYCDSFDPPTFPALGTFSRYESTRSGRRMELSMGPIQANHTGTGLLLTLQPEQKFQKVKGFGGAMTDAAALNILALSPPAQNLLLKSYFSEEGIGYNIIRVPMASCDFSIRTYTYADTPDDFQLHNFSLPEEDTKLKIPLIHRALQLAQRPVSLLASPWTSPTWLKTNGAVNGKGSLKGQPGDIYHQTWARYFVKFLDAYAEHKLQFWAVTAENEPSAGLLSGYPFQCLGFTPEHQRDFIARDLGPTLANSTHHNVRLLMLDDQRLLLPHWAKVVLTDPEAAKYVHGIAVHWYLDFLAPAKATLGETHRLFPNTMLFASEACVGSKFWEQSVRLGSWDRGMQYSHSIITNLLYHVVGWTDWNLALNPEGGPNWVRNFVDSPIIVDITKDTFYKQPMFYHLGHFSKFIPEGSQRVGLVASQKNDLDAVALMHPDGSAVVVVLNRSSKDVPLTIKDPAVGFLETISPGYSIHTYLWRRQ
Sequence of 3',5'-cyclic-AMP phosphodiesterase 4B (Homo sapiens) (Q07343 whole entry, looked up): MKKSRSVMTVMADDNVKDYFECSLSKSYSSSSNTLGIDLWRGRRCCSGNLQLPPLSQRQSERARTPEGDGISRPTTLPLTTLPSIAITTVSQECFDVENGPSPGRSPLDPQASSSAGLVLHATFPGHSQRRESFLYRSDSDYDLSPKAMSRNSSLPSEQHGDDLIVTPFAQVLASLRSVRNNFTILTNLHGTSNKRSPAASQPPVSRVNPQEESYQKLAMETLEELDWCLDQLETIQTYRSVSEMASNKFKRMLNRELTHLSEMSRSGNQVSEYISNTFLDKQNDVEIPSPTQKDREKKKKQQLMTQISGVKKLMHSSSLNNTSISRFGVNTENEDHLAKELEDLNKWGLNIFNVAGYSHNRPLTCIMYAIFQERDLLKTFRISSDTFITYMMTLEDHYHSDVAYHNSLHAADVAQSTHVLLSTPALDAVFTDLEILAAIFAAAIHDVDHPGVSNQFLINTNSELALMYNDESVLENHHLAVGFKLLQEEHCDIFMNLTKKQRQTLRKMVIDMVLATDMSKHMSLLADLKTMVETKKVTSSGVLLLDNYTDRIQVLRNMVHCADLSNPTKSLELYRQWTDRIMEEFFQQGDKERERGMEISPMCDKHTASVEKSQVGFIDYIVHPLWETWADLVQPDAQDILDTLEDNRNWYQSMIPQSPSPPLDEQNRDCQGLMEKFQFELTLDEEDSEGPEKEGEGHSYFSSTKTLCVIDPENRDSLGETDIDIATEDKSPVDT
Sequence of Cytochrome P450 2C9 (Homo sapiens) (P11712 whole entry, looked up): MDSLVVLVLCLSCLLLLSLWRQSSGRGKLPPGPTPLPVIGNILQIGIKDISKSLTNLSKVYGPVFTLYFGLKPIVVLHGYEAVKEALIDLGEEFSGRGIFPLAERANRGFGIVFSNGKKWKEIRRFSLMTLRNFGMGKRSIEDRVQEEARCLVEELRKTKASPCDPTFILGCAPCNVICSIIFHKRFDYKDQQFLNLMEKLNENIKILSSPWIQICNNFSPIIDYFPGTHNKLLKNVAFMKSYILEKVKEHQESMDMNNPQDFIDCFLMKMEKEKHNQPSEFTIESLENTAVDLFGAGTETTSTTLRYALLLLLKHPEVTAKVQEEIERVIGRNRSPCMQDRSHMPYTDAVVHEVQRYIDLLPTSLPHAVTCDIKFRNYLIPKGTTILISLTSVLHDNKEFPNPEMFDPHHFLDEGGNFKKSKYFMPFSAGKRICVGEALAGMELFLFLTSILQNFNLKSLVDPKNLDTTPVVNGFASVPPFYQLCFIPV

`O=C(Nc1ccccc1)N1CC2(CCN(C(=O)c3cc(C(F)(F)F)cc(C(F)(F)F)c3)CC2)C1`: the results for the Potency in assay [1] and in assay [4] were over 11.4 µM and over 46 µM, respectively. Further, the activity change, negative = inhibition in [2] was 12.7%. The Potency result in [3], in [5], in [6] and in assay [7] was “inactive” in each case. For the same molecule, the result in [8] was inactive.

`COc1ncc2nc(-c3ccc(F)cc3)c(=O)n(CCC#N)c2n1`: the Potency in [1] is over 11.4 µM; in assay [11], over 9.22 µM; in assay [4], over 46 µM. For the same molecule, the results for the activity change, negative = inhibition in [2] and in assay [9] were 13.2% and -5.63%, respectively. Besides, in [10], the activity, negative = inhibition is -0.246%. The Potency entry in assay [5] and in assay [6] was “inactive” in each case. Besides, in assay [8], the outcome was inactive.

In the case of `O=C(c1ccco1)N1CCC2(CCCN(Cc3ccccc3)C2)CC1`, the Potency in assay [1] was over 11.4 µM; in assay [4] it was over 46 µM. For the same molecule, the activity change, negative = inhibition in assay [2] was -8.21%. The Potency result in assay [3], in [5] and in assay [6] was “inactive” in each case. Moreover, the activity, negative = inhibition in assay [10] is 10.9%. The activation in assay [12] is 3.78%. The result in assay [8] was inactive.

For the molecule `O=C(c1cnccn1)N1CCC2(CCCN(Cc3nccs3)C2)CC1`, the Potency in assay [1] is over 11.4 µM; in assay [3], 15.8 µM (active); in assay [4], over 46 µM; in assay [14] it was 7.94 µM (active). Further, in assay [2], the activity change, negative = inhibition is -20.7%. The activity, negative = inhibition in [10] is -4.76%. The Potency result in [5], in [6] and in assay [13] was “inactive” in each case. In [8], the outcome was inactive.

With `COc1ncc2nc(-c3ccc(Cl)cc3)c(=O)n(CCc3ccccc3)c2n1`, the Potency in assay [1] was over 11.4 µM; in [11], over 9.22 µM; in [4], over 46 µM. Moreover, the activity change, negative = inhibition in [2] is -3.59%; in assay [9], -9.46%. The activity, negative = inhibition in assay [10] is 1.11%. Also, the Potency entry in assay [5] and in assay [6] was “inactive” throughout. Moreover, in [8], the outcome was inactive.

Regarding `O=c1cnc2cnc(Oc3ccccc3)nc2n1C[C@H]1CCCO1`, the Potency is over 11.4 µM in assay [1], over 9.22 µM in [11] and over 46 µM in [4]. For the same molecule, the activity change, negative = inhibition in assay [2] was -19.1%; in assay [9], -3.47%. For the same molecule, the activity, negative = inhibition in assay [10] was -8.07%. The Potency entry in [5] and in assay [6] was “inactive” in each case. The result in [8] was inactive.

Regarding `N#Cc1cccc(NC(=O)N2CCCC3(CCN(C(=O)c4cccc(F)c4)CC3)C2)c1`, the Potency is over 11.4 µM in assay [1], 12.6 µM (active) in assay [3] and over 46 µM in assay [4]. In addition, in assay [2], the activity change, negative = inhibition is -6.98%. The activity, negative = inhibition in assay [10] is -4.33%. The Potency entry in [5], in [6] and in [13] was “inactive” throughout. For the same molecule, the outcome in assay [8] was inactive.

(Values after PubChem BioAssay (NCATS).)
